# Reference: PubChem BioAssay (NCI)
# Compounds without any hit were thinned out: in the full panel of roughly 83,000, 20% have a hit.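 48-hour exposure, single concentration, 96-well plates; percent growth endpoint where 0 means no net growth. Active: below 10.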 Unmarked numbers belong to inactive results. Calls of active or inactive are those of the source.
# System: SK-OV-3 ovarian
# Experiment: NCI-60 one-dose screen, 48 h (100 = growth as untreated, 0 = no growth, -100 = all killed)
# Conditions: 10 µM
# Description: Growth inhibition of the SK-OV-3 human tumor cell line is measured as a screen for anti-cancer activity. Cells are grown in 96 well plates and exposed to the test compound for 48 hours. Compounds are tested at a single concentration, which is 10^-5 M for most compounds. The reported endpoint is percent growth (GI% or GIPRCNT), where numbers from 0 - 100% represent growth inhibition, and numbers from -100% - 0 represent cell death. For example, a value of 40 represents 60% growth inhibition. A value of 0 means no net growth occurred over the course of the experiment. A value of -40 indicates 40% of cells at the beginning of the experiment died by the end of the experiment. A value of -100 means all cells are dead at the end of the experiment.
# NCI-60 Human Tumor Cell Lines Screen was performed using the standard one-dose NCI protocol, which is described in more detail at https://dtp.cancer.gov/discovery_development/nci-60/default.htm.
# Compounds with GIPRCNT values below 10 were considered active. Activity score was based on GIPRCNT using the following formula: […]
# Score is 0 for GIPRCNT values of 100 or above, 50 for GIPRCNT values of 0, and 100 for GIPRCNT values of -100.
row,Structure (SMILES),growth
1,N#Cc1c(N)sc(=S)c2c1CCCC2,103%
2,CCOc1ccccc1/C=N/Nc1nc2ccccc2o1,94.2%
3,c1c(-c2cc(C3CC3)[nH]n2)n[nH]c1C1CC1,96.2%
4,COc1ccc(C(C)C=O)cc1 (stereo not given),109%
5,COc1ccc(-c2cc(-c3cc(-c4ccc(OC)cc4)nc(N)n3)nc(N)n2)cc1,106%
6,CC1(c2ccccc2)NC(=O)NC1=O (stereo not given),107%
7,O=[N+]([O-])c1cccc2nsnc12,94.1%
8,CC1(O)CCCCC1O (stereo not given),101%
9,O=c1cc(-c2ccccc2)[nH]c2c1CCCC2,25.8%
10,COC(=O)c1ccccc1Br,107%
11,COC(=O)Nc1cccc(Cl)c1OC,116%
12,COc1cc2cc(c1Cl)N(C)C(=O)C[C@H](OC(=O)[C@H](C)N(C)C(C)=O)[C@]1(C)O[C@H]1[C@H](C)[C@@H]1C[C@@](O)(NC(=O)O1)[C@H](OC)C=C/C=C(\C)C2,36.1%
13,Cc1ccccc1N=C(c1ccccc1)C1C(=O)c2ccccc2C1=O,61.8%
14,Cc1cc(=O)cc(C)n1-c1ccccc1,94.7%
15,CC(=O)NC(N)=S,118%
16,CC(=O)OCC1=CC2OC(=O)C3=COC(OC4OC(CO)C(O)C(O)C4O)C1C32 (stereo not given),108%
17,O=C(O)C(O)c1ccccc1 (stereo not given),109%
18,CCCC(C)OCC(=O)O (stereo not given),113%
19,CC1=C(/C=C/C(C)=C/C=C/C(C)=C/CO)C(C)(C)CCC1,114%
20,O=C1C=CC(=O)N1c1ccc(I)cc1Cl,109%

row,Structure (SMILES),growth
1,O=[N+]([O-])c1ccc(N=Nc2ccc(O)c3ccccc23)cc1,92%
2,Cc1ccc(Cl)cc1N1C(=O)CC(Sc2ccccc2N)C1=O (stereo not given),102%
3,CC(C)(N)COS(=O)(=O)O,96.5%
4,CC1C(=O)c2ccccc2CC1C(=O)O (stereo not given),108%
5,COc1cc2cc(OC(C)=O)c3cc4c(cc3c2c(OC)c1OC)OCO4,103%
6,CCCCC(CC)COC(C)=O (stereo not given),101%
7,CC1(C)S(=O)(=O)OCCOS1(=O)=O,111%
8,CC(=O)Cc1cc(-c2cc(CC(C)=O)[nH]n2)n[nH]1,90.9%
9,Oc1ccccc1-c1nnco1,91.1%
10,CC(=Nc1ccccc1)C1=C(O)C(Cc2cccc(F)c2)NC1=O (stereo not given),4.34% (active)
11,CC(=O)OC(C(=O)O)c1ccccc1 (stereo not given),117%
12,COC(=O)C(C)Oc1ccc(OC#N)cc1 (stereo not given),103%
13,CC(C)=NNc1ccc([N+](=O)[O-])cc1[N+](=O)[O-],92.9%
14,CCOC(=O)c1cc(/C=C/c2ccc(Cl)cc2Cl)on1,104%
15,CNC(=O)c1ccccc1CC1(O)c2ccccc2Oc2ccccc21,73.7%
16,COC(=O)/C=C/C(=O)NC(N)=O,96.2%
17,C[N+](C)=c1ccc2nc3c(cc(Nc4ccccc4)c4ccccc43)oc-2c1,65.3%
18,O=C(Cc1nc2ccc([N+](=O)[O-])cc2nc1CC(=O)c1ccccc1)c1ccccc1,103%
19,CC1Cc2ccccc2O1 (stereo not given),112%
20,O=C1Cc2cc(O)ccc2O1,99.8%
